Measured values as given in ChEMBL document CHEMBL1157539, “Thousands of chemical starting points for antimalarial lead identification” (Nature, 2010).
“And” between values parts separate entries of the source, which are not always exact repeats. Identical values can stand only once.

How the values were obtained:
Type in all cases: functional
[1] = test system: Plasmodium falciparum; assay: GSK_TCMDC: Inhibition of Plasmodium falciparum 3D7 in whole red blood cells, using parasite LDH activity as an index of growth. Test compounds present at 2uM
[2] = test system: Plasmodium falciparum; assay: GSK_TCMDC: Inhibition of Plasmodium falciparum Dd2 in whole red blood cells, using parasite LDH activity as an index of growth. Test compounds present at 2uM
[3] = test system: HepG2; assay: GSK_TCMDC: Percent inhibition of human HepG2 cell line. Test compounds present at 10uM.

SMILES | Inhibition [1] | Inhibition [2] | Inhibition [3]
Cc1ncc([N+](=O)[O-])n1CCOC(=O)NC(NCC1COc2ccccc2O1)C(Cl)(Cl)Cl (configuration not stated) | 100% | 78% | 0%
CN(C)C(CNC(=O)c1cc(-c2ccncc2)c(-c2ccc(NC(=O)Nc3cccc(F)c3)cc2)o1)c1ccccc1.O=C(O)C(F)(F)F (configuration not stated) | 100% | 99% | 11%
CS(=O)(=O)c1ccccc1CNC(=O)c1ccc(-c2cccc(-c3nc4cc(C(F)(F)F)ccc4[nH]3)c2)cc1 | 91% | 4% | 36%
O=C(Nc1ccc(-c2ccccc2)cc1)Nc1cccc(Cn2ncc(N3CCNCC3)c(Cl)c2=O)c1.O=C(O)C(F)(F)F | 100% | 59% | 30%
COc1ccc(NC(=O)[C@H](CC(C)C)Nc2cc(C)nc(NCc3cccc(C)c3)n2)cc1.O=C(O)C(F)(F)F | 100% | 90% | 24%
CCC(C)NC(=O)Nc1cccc(-c2cccc(-c3nc4cccc(C)c4[nH]3)c2)c1 (configuration not stated) | 100% | 27% | 3%
CCCC/C=C(\Cl)c1ccc(O)c2c1C[C@H]1C[C@H]3[C@H](N(C)C)C(O)=C(C(N)=O)C(=O)[C@@]3(O)C(O)=C1C2=O.Cl | 90% | 98% | 16%
COCC(C)n1c(C)cc(C(=O)CSc2nnc(Nc3ccccc3)s2)c1C (configuration not stated) | 97% | 98% | 0%
Cc1ccc(C2CC(=O)CC(c3ccccn3)C2[N+](=O)[O-])cc1 (configuration not stated) | 97% | 2% | 5%
N#Cc1cc([N+](=O)[O-])ccc1-n1nc(C(N)=O)n(Cc2cccc(F)c2)c1=S | 100% | 100% | 6%
COc1ccc2nccc([C@@H](O)CN3CCC(NCc4nc5c(cc4Cl)SCC(=O)N5)C(F)C3)c2c1.Cl (some centres not stated) | 94% and 99% | 94% and 100% | 20% and 10%
CN(C(=O)Nc1ccc(C(F)(F)F)cc1)C1CCN(CCCCCNC(=O)/C=C/c2ccc(Cl)c(Cl)c2)CC1 | 100% | 38% | 57%
O=c1cc(NCCCNCc2cccc(C(F)(F)F)c2Cl)[nH]c2ccccc12 | 94% | 24% | 0%
COc1ccc2nccc([C@@H](O)CN3CCC(NCCOc4c(C)cccc4F)CC3)c2c1.O=C(O)C(=O)O | 100% | 95% | 4%
Cc1cc(C(=O)Nc2ccc(OCc3ccccc3)cc2)on1 | 87% | 89% | 1%
CNCCNCc1ccc(-c2ccc(-c3nc4cc(C(F)(F)F)ccc4[nH]3)s2)cc1.O=C(O)C(F)(F)F | 99% | 100% | 30%
COc1ccccc1CCNc1nc(C)cc(NCCC(=O)NCCOc2ccccc2)n1.O=C(O)C(F)(F)F | 85% | 14% | 11%
CCOc1ccc(C(=O)Nc2nonc2-c2ccc(OC)c(OC)c2)cc1 | 95% | 42% | 7%
CC(C)(NCc1ncc[nH]1)c1nc(-c2ccc(Cl)c(O)c2)c(-c2ccncc2)[nH]1.Cl | 95% | 97% | 42%
COc1cc(Br)c(NC(=O)Nc2ccc(C(F)(F)F)c(O[C@@H]3CCN(C)C3)c2)cc1OC.Cl | 97% | 27% | 10%

SMILES | Inhibition [1] | Inhibition [2] | Inhibition [3]
Cc1nnsc1C(=O)Nc1cccc(-c2csc(-c3nc4ccccc4[nH]3)c2)c1 | 94% | 50% | 51%
CN1CCC(N(Cc2ccc(-c3ccc(C(F)(F)F)cc3)cc2)C(=O)Cn2cc(Cc3cnn(C)c3)c(=O)nc2SCc2cccc(F)c2F)CC1.O=C(O)C(O)C(O)C(=O)O | 88% | 91% | 68%
O=C(O)c1ccc2c(c1)N(C(=O)CNCc1ccc(F)cc1)CC(=O)N2CCCc1ccccc1 | 95% | 0% | 1%
Oc1cc2c(cc1CN1CCN(Cc3ccccc3F)CC1)CCC2 | 98% | 94% | 2%
CC(O)CNc1nc2ccccc2n1CC(=O)Nc1cccc(C(=O)Nc2cccc(C(F)(F)F)c2)c1 (configuration not stated) | 99% | 95% | 2%
Cc1ccc(N2C(N)=NC(N)=NC2(C)C)cc1.Cl | 96% | 20% | 43%
O=C(Nc1ccc(Cl)cc1C(=O)Nc1ccncc1)c1ccc(Cl)cc1Cl | 99% | 75% | 8%
COc1cc(Cc2cnc(N)nc2N)cc(OCCCCC2NC(=O)NC2=O)c1OC (configuration not stated) | 94% | 0% | 2%
Oc1ccc(CCNc2nc(N/N=C/c3ccc(Cl)cc3)nc(N3CCNCC3)n2)cc1 | 100% | 68% | 14%
COc1ccc2ncc(F)c(CCN3CCC(NCc4ccc5c(c4)CCO5)CC3)c2n1.Cl | 100% | 30% | 20%
COCCCC1C(=O)OC2CCCC21 (configuration not stated) | 93% | 85% | 0%
CCCC(C(CC1CCC(C)CC1)C(=O)NC(CCCNc1ncccn1)C(=O)Nc1nccs1)N(O)C=O (configuration not stated) | 98% | 98% | 10%
CN1CCN(Cc2cc(NC(=O)c3ccc(-c4ccc(Cl)cc4Cl)cc3)ccc2-c2ccccc2)CC1 | 95% | 21% | 52%
Cc1cc(N[C@@H](Cc2ccccc2)C(=O)NCc2cccs2)nc(NCC2CCCCC2)n1.O=C(O)C(F)(F)F | 100% | 92% | 0%
CCc1c(C)c2ccc3c(c2oc1=O)CN(CCc1ccc(F)cc1)CO3 | 94% | 85% | 0%
N.Nc1nc2c(ncn2COC2COP(=O)(O)OC2)c(=O)[nH]1 (configuration not stated) | 81% | 54% | 7%
Cl.O=S(=O)(Nc1cc2c(cc1O)CCNCC2)c1ccc(-c2ccc(Cl)cc2)cc1 | 99% | 0% | 10%
CSc1nc2cc3c(cc2n1C(=O)c1ccc(C)cc1)OCCO3 | 99% | 0% | 0%
Cn1cncc1C(=O)Nc1cccc(-c2ccc(-c3nc4ccccc4[nH]3)cc2)c1 | 99% | 11% | 0%
